The record followed here is PubChem BioAssay (NCI).

A short description of experiment [1]: NCI Yeast Anticancer Drug Screen. Data for the rad50 strain (AID 155).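 Also: 0% = growth of vehicle-only cultures of the same strain.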 Particulars: S. cerevisiae rad50 strain growth inhibition; at 50.0 µM; active compounds read high. A digest of the protocol:
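Relative growth inhibition (compound vs vehicle) was measured in yeast with a defined repair-gene alteration.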

Experiment [2] can be described thus: NCI Yeast Anticancer Drug Screen. Data for the mec2-1 strain (AID 157). Particulars: S. cerevisiae mec2-1 strain, at 50.0 µM, active compounds read high. A digest of the protocol:
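Strain: mec2-1 (DNA repair/cell cycle alteration). Compound exposure, then growth measured; inhibition expressed relative to vehicle.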

Experiment [3] is described as follows: NCI Yeast Anticancer Drug Screen. Data for the sgs1 mgt1 strain (AID 161).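 Also: 0% = growth of cultures given vehicle only.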 Particulars: S. cerevisiae sgs1 mgt1 strain, at 50.0 µM, active compounds read high. A digest of the protocol: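 Inhibition of yeast growth, normalised to vehicle-treated controls, is reported for a strain bearing genetic alterations in DNA damage repair.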
Experiment [4] is described as follows: NCI Yeast Anticancer Drug Screen. Data for the cln2 rad14 strain (AID 165).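 Also: 0% = growth equal to vehicle treated cultures.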 Particulars: S. cerevisiae cln2 rad14 strain, at 50.0 µM, active compounds read high. A digest of the protocol: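 Compounds are applied to the cln2 rad14 yeast strain, and growth is then compared with that of vehicle-treated cultures to give inhibition.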
A short description of experiment [5]: NCI Yeast Anticancer Drug Screen. Data for the bub3 strain (AID 167). Particulars: S. cerevisiae bub3 mutant strain, at 50.0 µM, active compounds read high. A digest of the protocol:
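Screening used yeast with an engineered genetic alteration affecting cell cycle control. Compound-exposed cultures were compared with vehicle cultures, and reduced growth was taken as inhibition.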

Experiment [6] is described as follows: NCI Yeast Anticancer Drug Screen. Data for the mlh1 rad18 strain (AID 175). Particulars: S. cerevisiae mlh1 rad18 strain growth inhibition; at 50.0 µM; active compounds read high. The method in brief:
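Read-out is yeast growth inhibition, calculated against vehicle-only controls. The compound was applied to a strain engineered with DNA damage repair alterations.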

Compounds without any hit were thinned out: in the full panel of roughly 79,000, 15% have a hit. A number with no mark means an inactive call. Calls of active or inactive are those of the source. Rule as the data show it: active = growth inhibition above about 70%; inactive = the rest. Where a SMILES comes first, the peptide text is derived from it. The star is where a group is joined. Trt = c1ccc(C(c2ccccc2)(c2ccccc2)*)cc1

With `CC(C)(C)C(=O)[CH-]C(=O)C(F)(F)F.CC(C)(C)C(=O)[CH-]C(=O)C(F)(F)F.CC(C)(C)C(=O)[CH-]C(=O)C(F)(F)F.[Ru+3]`, the growth inhibition in experiment [1] was 25.8%; in experiment [2], -4.65%; in experiment [3], 1.7%; in experiment [4] it was -1.35%; in experiment [5], 8.5%; in experiment [6], 24.4%.
As for `CC(=O)O[C@H]1[C@@H]2[C@@H]3[C@@H](C[C@H]1C)[C@@H](C)CO[C@@]1(C)CC/C=C(/C)C[C@@H]2O[C@@H]31`, the growth inhibition in experiment [1] was -3.9%; in experiment [2] it was -1.75%; in experiment [3], 0.15%; in experiment [4] it was -19.1%; in experiment [5], -12.8%; in experiment [6], -8.95%.
Take `COc1ccc2cc(NC(=O)N/N=C\c3ccc([N+](=O)[O-])cc3)ccc2c1`: the growth inhibition in experiment [1] is 27.1%; in experiment [2], 7.35%; in experiment [3], 19.2%; in experiment [4], -8.3%; in experiment [5] it was 12.9%; in experiment [6] it was 27.4%.
With `COc1ncnc2ccccc12`, the growth inhibition is -30.9% in experiment [1]; -16.8% in experiment [2]; -20.8% in experiment [3]; -32.8% in experiment [4]; -25.2% in experiment [5]; -25.1% in experiment [6].
On to `N#CCC(=O)c1ccccc1C(=O)O`, for which the growth inhibition was -4.45% in experiment [1]; -38.8% in experiment [2]; 4.7% in experiment [3]; 4.65% in experiment [4]; -6.2% in experiment [5]; 17.6% in experiment [6].
For the compound `CCOC(=O)C(=CNc1ccc(S(N)(=O)=O)cc1)C(=O)OCC`, the growth inhibition in experiment [1] is 13.7%; in experiment [2], 7.95%; in experiment [3], -31.1%; in experiment [4], 5.6%; in experiment [5], -14%; in experiment [6], -26.2%.
In the case of `CC(/C=C/C(=O)c1sc(C(N)=S)nc1C)=C\c1ccccc1`, the growth inhibition in experiment [1] is 4.55%; in experiment [2], -13.1%; in experiment [3] it was -6.8%; in experiment [4], 10.8%; in experiment [5], -5.8%; in experiment [6], 22.2%.
On to `CCC(CC)c1ccc2ccccc2c1`, for which the growth inhibition is -22.2% in experiment [1]; 1% in experiment [2]; -11.6% in experiment [3]; -19.6% in experiment [4]; -6.55% in experiment [5]; -11.4% in experiment [6].
With `C=C(Cl)COc1ccc(-c2ccccc2)cc1`, the growth inhibition is 28.4% in experiment [1]; 6.9% in experiment [2]; 16.5% in experiment [3]; -2.7% in experiment [4]; -8.55% in experiment [5]; 1.2% in experiment [6].
In the case of `COc1cc([C@H]2c3[nH]c4ccccc4c3C[C@H]3COC(=O)N32)cc(OC)c1O`, the growth inhibition was 56.5% in experiment [1]; 9.85% in experiment [2]; 25% in experiment [3]; 12.1% in experiment [4]; 18.9% in experiment [5]; 51.9% in experiment [6].
For the compound `C=C(CN(CC)CC)C1(c2ccccc2)CC2(CCCC2)C(=O)O1` (stereo not given), the growth inhibition in experiment [1] was 20.9%; in experiment [2], 23.9%; in experiment [3], 1.15%; in experiment [4], 3.6%; in experiment [5], 10.2%; in experiment [6], 5.65%.
Take `O=C(NC1CCCCC1C1CCCCC1)c1ccc(Cl)cc1` (stereo not given): the growth inhibition in experiment [1] is 1.55%; in experiment [2], 2.5%; in experiment [3] it was -1.3%; in experiment [4] it was -10.9%; in experiment [5] it was 7.15%; in experiment [6] it was 6.45%.
As to `COC(=O)C(NC(=O)C(N)CSC(c1ccccc1)(c1ccccc1)c1ccccc1)C(C)C` (stereo not given) (H-Cys(Trt)-Val-OMe; configuration not given here), the growth inhibition was 97.3% (active) in experiment [1]; 98.6% (active) in experiment [2]; 98.7% (active) in experiment [3]; 95.2% (active) in experiment [4]; 97.6% (active) in experiment [5]; 98.5% (active) in experiment [6].
With `CC(=O)OC1CC2(C)OC(Cc3ccccc32)O1` (stereo not given), the growth inhibition in experiment [1] is -37.2%; in experiment [2], -3.05%; in experiment [3], -58.6%; in experiment [4] it was 4.4%; in experiment [5] it was -23.1%; in experiment [6], -43.5%.
As for `CC(=O)C=NCC(=O)O`, the growth inhibition in experiment [1] is -2.45%; in experiment [2] it was -3.4%; in experiment [3], -32.2%; in experiment [4] it was -24.8%; in experiment [5], -26.6%; in experiment [6] it was -8.8%.
For `Cc1ccc(-c2nnc(CCCCCCCCc3nnc(-c4ccc(C)cc4O)n3N)n2N)c(O)c1`, the growth inhibition in experiment [1] is 9.2%; in experiment [2], -21.9%; in experiment [3] it was 3.75%; in experiment [4] it was 7.5%; in experiment [5] it was 1.75%; in experiment [6], 0.5%.
For the compound `Ic1ccc(N=Cc2cccs2)cc1`, the growth inhibition in experiment [1] was 5.1%; in experiment [2] it was -1.85%; in experiment [3], 21.6%; in experiment [4], 6.8%; in experiment [5], 10.8%; in experiment [6], 21.8%.
In the case of `O=C1Sc2ccccc2C(=O)N2CCCC12` (stereo not given), the growth inhibition was -20.8% in experiment [1]; -8.25% in experiment [2]; -11.5% in experiment [3]; 3.2% in experiment [4]; 8.2% in experiment [5]; -10.2% in experiment [6].
`CCOC(=O)CCCl`: the growth inhibition was 24% in experiment [1]; 15.6% in experiment [2]; -2.95% in experiment [3]; 30.2% in experiment [4]; 31.3% in experiment [5]; 12.8% in experiment [6].
For the compound `O=C1CC2C(=O)N(Cc3ccccc3)C1C=C2S(=O)(=O)c1ccccc1` (stereo not given), the growth inhibition was -15.7% in experiment [1]; 21.6% in experiment [2]; 36.8% in experiment [3]; 4.25% in experiment [4]; -1.3% in experiment [5]; 4.9% in experiment [6].
